# Assay outcomes deposited in PubChem BioAssay by National Center for Advancing Translational Sciences (NCATS).
# Methyltransferases: Primary Screen for Target Class Profiling of Small Molecule Inhibitors of Methyltransferases. purified enzyme, MTase-Glo SAH luminescence; stronger effect = lower value. calls only at 40 µM. 25,000 tested, 3.9% active; call rule not given here
#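 Each enzyme was assayed with SAM and its substrate. SAH formation detected by MTase-Glo luminescence; single-point 40 uM screen[…].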
# The depositor's hits bear a star; i = inactive; + = active, no number. The full list was thinned out, with hits kept by preference. % is scaled to controls: 0 for no effect and ±100 for the full control effect.
SMILES,Methyltransferases
Cc1nccc2c1[nH]c1ccccc12,i
COc1cccc(NC(=O)N2Cc3ccccc3-n3cccc3C2C)c1 (stereo not drawn),i
CN1CC[C@@]2(C)c3cc(O)ccc3N(C)C12 (stereo partly drawn),+
CN(N=O)c1ccc(O)c(O)c1,+
COCC(C(=O)OC1CC2CCC(C1)N2C)c1ccccc1 (stereo not drawn),i
O=C(NCc1ccccc1)N1Cc2ccccc2-n2cccc2C1c1ccccc1 (stereo not drawn),i
CCCN(CCC)[C@@H]1CCc2ccc3[nH]c(C#N)cc3c2C1,+
CSc1ccc(C2c3cccn3-c3ccccc3CN2C(=O)Nc2cccc(Cl)c2C)cc1 (stereo not drawn),i
O=S1(=O)N(CCN2CC=C(c3c[nH]c4cc(F)ccc34)CC2)c2cccc3c2N1CCC3,+
CC(=O)NCCc1c[nH]c2ccccc12,i
COc1ccc(C2c3cccn3-c3ccccc3CN2C(=O)NC2CCCC2)cc1 (stereo not drawn),i
CC1CCCCCC(=O)c2c(O)cc(O)cc2CC(=O)O1 (stereo not drawn),i
CSc1ccc(C2c3cccn3-c3ccccc3CN2C(=O)NCc2ccc(C)cc2)cc1 (stereo not drawn),i
CC1CCN(CC2CCCCCN2C(=O)Cc2ccccc2)CC1 (stereo not drawn),i
CO[C@H]1[C@H](O)[C@H](O[C@H]2CC[C@]3(C=O)C4CC[C@]5(C)[C@H](C6=CC(=O)OC6)CC[C@]5(O)C4CC[C@@H]3C2)O[C@@H](C)[C@@H]1O (stereo partly drawn),i
c1ccc(C2(c3ccccc3)OC[C@@H]([C@H]3CCCCN3)O2)cc1,i
CC[C@@H](CO)NC(=O)[C@@H]1C=C2c3cccc4[nH]cc(c34)C[C@H]2N(C)C1,+
CCOc1ccc(C2c3cccn3-c3ccccc3CN2C(=O)Nc2ccccc2)cc1 (stereo not drawn),i
C/C=C/CN1CC2ON=C(C(=O)O)C2C1 (stereo not drawn),i
Cc1[nH]nc2ccc(-c3cncc(OC[C@@H](N)Cc4c[nH]c5ccccc45)c3)cc12,+
Oc1ccc2c(c1)C13CCCC[C@H]1[C@@H](C2)N(CC1CCC1)CC3,+
CN(C)c1ccc(C2c3cccn3-c3ccccc3CN2C(=O)Nc2cc(F)ccc2F)cc1 (stereo not drawn),i
COc1ccc(NC(=O)N2Cc3ccccc3-n3cccc3C2c2cc(F)cc(F)c2)cc1OC (stereo not drawn),i
COc1ccc(NC(=O)N2Cc3ccccc3-n3cccc3C2c2ccccc2Cl)cc1 (stereo not drawn),i
COc1ccc(C)cc1NC(=O)N1Cc2ccccc2-n2cccc2C1c1ccccc1 (stereo not drawn),i
SMILES,Methyltransferases
Cc1cccc(C2c3cccn3-c3ccccc3CN2C(=O)Nc2ccccc2Br)c1 (stereo not drawn),i
Cc1ccc(NC(=O)N2Cc3ccccc3-n3cccc3C2c2cccc(Cl)c2)cc1C (stereo not drawn),i
CC1CCCC(=O)CCC/C=C/c2cc(O)cc(O)c2C(=O)O1 (stereo not drawn),+
CCN1CCCNCC12CCOCC2,i
C=C[C@H]1CN2CC[C@H]1C[C@@H]2CNC(=O)CC(C)(C)C,i
COc1ccc(NC(=O)N2Cc3ccccc3-n3cccc3C2c2cccc(Cl)c2)c(OC)c1 (stereo not drawn),i
COc1ccc(C2c3cccn3-c3ccccc3CN2C(=O)Nc2ccccc2Cl)cc1OC (stereo not drawn),i
Cc1cccc(NC(=O)N2Cc3ccccc3-n3cccc3C2C)c1 (stereo not drawn),i
Nc1ncccc1CN1CC[C@H]2NCCC[C@]2(C(=O)O)C1,i
FC(F)(F)c1ccc(N2CCNCC2)nc1Cl,i
CCC1c2cccn2-c2ccccc2CN1C(=O)NCc1ccc(C)cc1 (stereo not drawn),i
CC1=C2C(=O)C3[C@@H](CC=C4C[C@@H](O)CC[C@@]43C)[C@@H]2CC[C@]12O[C@@H]1C[C@H](C)CN[C@H]1[C@H]2C (stereo partly drawn),i
Cn1nc(-c2cccs2)cc1[C@H]1CN2CC[C@H]1C[C@@H]2CNC(=O)C1CCCCC1,i
Cc1ccc(C2c3cccn3-c3ccccc3CN2C(=O)Nc2ccccc2C)cc1 (stereo not drawn),i
CCOCCCNC(=O)N1Cc2ccccc2-n2cccc2C1c1ccc(Cl)cc1 (stereo not drawn),i
CCOc1ccc(C2c3cccn3-c3ccccc3CN2C(=O)Nc2ccccc2OCC)cc1 (stereo not drawn),i
O=C([C@H]1CN2CCC1C[C@@H]2Cn1cc(CCO)nn1)N1CCOCC1 (stereo partly drawn),i
CCc1ccc(NC(=O)N2Cc3ccccc3-n3cccc3C2c2ccccc2Cl)cc1 (stereo not drawn),i
NC(Cc1cc(O)c(O)cc1O)C(=O)O (stereo not drawn),+
COc1cccc(CNC(=O)N2Cc3ccccc3-n3cccc3C2c2ccc(N(C)C)cc2)c1 (stereo not drawn),i
CCc1ccc(C2c3cccn3-c3ccccc3CN2C(=O)Nc2cc(C)ccc2C)cc1 (stereo not drawn),i
COc1cccc(NC(=O)N2Cc3ccccc3-n3cccc3C2c2cccs2)c1 (stereo not drawn),i
O=C(Nc1ccc(Cl)cc1)N1Cc2ccccc2-n2cccc2C1c1cccs1 (stereo not drawn),i
COc1ccc(OC)c(NC(=O)N2Cc3ccccc3-n3cccc3C2c2ccccc2)c1 (stereo not drawn),i
CCOc1ccc(C2c3cccn3-c3ccccc3CN2C(=O)Nc2cc(C)ccc2C)cc1 (stereo not drawn),i
SMILES,Methyltransferases
Cc1cccc(C2c3cccn3-c3ccccc3CN2C(=O)Nc2ccc(C)c(Cl)c2)c1 (stereo not drawn),i
COc1ccc(C2c3cccn3-c3ccccc3CN2C(=O)Nc2cccc(Br)c2)cc1 (stereo not drawn),i
Cc1cccc(C2c3cccn3-c3ccccc3CN2C(=O)Nc2ccc(Br)cc2)c1 (stereo not drawn),i
O=C1NCCCCCCN[C@H]2CCC[C@@H]12,i
O=C(Nc1ccc(Br)cc1)N1Cc2ccccc2-n2cccc2C1c1cccs1 (stereo not drawn),i
NC(=O)CI,+
COc1ccc(OC)c(NC(=O)N2Cc3ccccc3-n3cccc3C2C)c1 (stereo not drawn),i
CCc1ccc(C2c3cccn3-c3ccccc3CN2C(=O)Nc2ccc(C)c(C)c2)cc1 (stereo not drawn),i
Cc1cccc(C2c3cccn3-c3ccccc3CN2C(=O)NCCC(C)C)c1 (stereo not drawn),i
Cc1cc(C)cc(NC(=O)N2Cc3ccccc3-n3cccc3C2c2ccccc2C)c1 (stereo not drawn),i
O=C1NC(=O)c2c1c1c3ccccc3[nH]c1c1[nH]c3ccccc3c21,+
C[C@H]1CCCC(=O)CCC/C=C/c2cc(O)cc(O)c2C(=O)O1,+
Cc1ccc(NC(=O)N2Cc3ccccc3-n3cccc3C2c2ccc(N(C)C)cc2)cc1 (stereo not drawn),i
Cc1[nH]c2ccc(Cl)cc2c1CCN(C)C,+
